# Compound activity as filed in PubChem.
# Rows were chosen to be rich in hits. Some 2.4% of all compounds tested hit in one or more screens of this group.
# D2 ag-1 – human D2 receptor agonism in beta-arrestin assay. P14416. AID 624465. activation, % (test concentration not listed). 360,000 tested, 0.084% active. DiscoveRx PathHunter D2 beta-arrestin, luminescence, 90 min; 100% = 57 uM dopamine signal; in the data active means activation above about 40%; inconclusive means between about 15% and that limit
#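 Agonist mode: compounds alone added to overnight-plated D2 PathHunter cells for 90 min at 37 C, with 57 uM final dopamine (EC100) defining full response. Beta-arrestin recruitment detected by chemiluminescent reagent, read after 1 h at ambient temperature.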
# D2 PAM-1 – human D2 receptor positive allosteric modulation; potentiation, % (concentration not given with the values); 360,000 tested, 0.23% active; AID 624464; DiscoveRx D2 beta-arrestin cells, luminescence, 90 min; 100% = 57 uM dopamine signal; P14416; in the data active means potentiation above about 50%; inconclusive means mostly about 30% to 49%
#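 D2 cells co-treated with compound plus 50 nM dopamine (EC20) for 90 min at 37 deg C to detect potentiation. Beta-arrestin recruitment was read as enzyme-fragment luminescence after 1 h at ambient temperature. Full response was set by 57 uM dopamine.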
# D2 PAM-2 – D2 dopamine receptor (human) potentiation; P14416; potentiation, % at 10 µM; HEK293 T-REx D2, calcium flux, EC20 dopamine potentiation; 340,000 tested, 0.34% active; AID 485347;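 active means potentiation over 3 SD above the plate norm, cut at about 30% in these data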; further: 0% is about no effect
#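 Tetracycline-induced Hek293 Trex D2 cells, force-coupled to calcium, loaded with no-wash calcium dye. Compound added with 180 s kinetic read for agonism, then EC20 dopamine and a further 180 s read for potentiation.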
# D2 ag-2 – activates the human D2 dopamine receptor | HEK293 T-REx D2 cells, calcium flux agonist mode | activation, % at 2 µM | 340,000 tested, 0.53% active | AID 485358;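 active means activation over 3 SD above normal in the single-dose calcium agonist read, cut at about 30% in these data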; further: 0% is about no effect
#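 Agonism is scored from calcium flux in a force-coupled, inducible HEK293 cell line expressing D2, read kinetically for 180 s after compound addition against dopamine controls.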
# D2 antagonist – antagonists of human D2 dopamine receptor | P14416 | HEK293 TREx D2 cells, calcium flux, dopamine EC80 | inhibition, % at 10 µM | 340,000 tested, 2% active; in the data active means inhibition above about 30%; inactive means below that, where a call was filed; further: 0% is about no effect
#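 In this primary screen, negative modulation is detected by tracking calcium flux after an EC80 dopamine challenge in inducible HEK293 T-REx D2 cells preexposed to test compound for 180 s.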
# D3 arrestin ag – D3 receptor agonism confirmed, beta-arrestin readout; Potency, µM (series often up to 76.9 µM), for the others: top-dose activation, hits mostly activators; AID 720506; shares compounds with D2 ag-2; DiscoveRx D3 beta-arrestin cells, luminescence, 90 min; 2,300 tested, 4% active;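 further: potency means the concentration at half of the fitted maximal effect; 100% = dopamine control response; nearly all actives have a fitted effect of over 70% in size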
# Target sequence (P35462 whole entry, looked up): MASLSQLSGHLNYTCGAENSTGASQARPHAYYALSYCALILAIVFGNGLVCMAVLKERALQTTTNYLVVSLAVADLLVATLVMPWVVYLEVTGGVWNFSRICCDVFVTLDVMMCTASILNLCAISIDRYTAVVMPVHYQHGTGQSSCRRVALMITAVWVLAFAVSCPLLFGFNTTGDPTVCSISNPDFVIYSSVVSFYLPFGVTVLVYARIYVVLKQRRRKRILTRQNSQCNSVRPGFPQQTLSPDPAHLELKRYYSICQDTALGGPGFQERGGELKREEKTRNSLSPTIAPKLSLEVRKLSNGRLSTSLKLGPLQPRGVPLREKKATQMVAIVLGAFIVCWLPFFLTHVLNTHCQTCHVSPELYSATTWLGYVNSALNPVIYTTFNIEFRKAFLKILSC
# D2 ag-3 – D2 receptor agonism, beta-arrestin counterscreen | shares compounds with D2 ag-2 | DiscoveRx PathHunter D2 beta-arrestin, luminescence, 90 min; response scale: percent relative to full dopamine signal | Potency, µM (titrated, usually from 76.9 µM), without a hit: at the top dose activation, actives largely listed as activators | 2,300 tested, 5.9% active | AID 720507; further: potency means the concentration at half of the fitted maximal effect; % of control where 0% means no effect; nearly all actives have a fitted effect of over 70% in size
# * = called active by the depositor; ? = inconclusive; . = not tested or not shown. Unless noted, the call rests on the fitted dose curve; in most records, active means well fitted activation curve with a large enough effect; inconclusive means small, poorly fitted or top-dose-only effect; inactive means flat fitted curve, though single readings scatter.
SMILES,D2 ag-1,D2 PAM-1,D2 PAM-2,D2 ag-2,D2 antagonist,D3 arrestin ag,D2 ag-3
CCCS(=O)(=O)N1CCC(C(=O)NC2CCCCC2C)CC1 (configuration not stated),-5,-23,-1,1,10,-15%,-3%
COc1ccc(C)cc1NC(=O)CN(c1cc(C(F)(F)F)ccc1Cl)S(C)(=O)=O,.,.,14,0,.,.,.
Cc1ccccc1NC(=O)Cc1nc(COC(=O)CCc2ccccc2)cs1,-2,0,4,-1,15,.,.
Cn1c(=O)c2c(nc(Br)n2C/C=N/NC(N)=S)n(C)c1=O,-2,-4,0,0,7,.,.
Cn1c(CC(=O)NNC(=O)c2ccc(Cl)nc2)nc2ccccc21,-1,-3,.,.,.,.,.
CCc1ccccc1NC(=S)N1CCN(c2ccccc2F)CC1,-4,-15,-1,15,14,-1%,2%
COc1ccc(CNCCNC(=O)c2ccco2)c(OC)c1OC,2,-18,-15,48*,-6,-4%,-4%
Cc1ccc(-n2cnnn2)c2cccnc12,0,-8,4,0,13,.,.
COCc1c(C(=O)N2CCN(Cc3ccc(C#N)cc3)CC2)oc2ccccc12,-3,-4,4,0,5,.,.
CCOc1ccc(/C=N/NC(=O)c2cc(-c3ccccc3)nc3ccccc23)cc1O,-5,-9,.,.,.,1%,7%
CCN(CC(=O)Nc1ccc(NC(C)=O)cc1)C(=O)CCCSc1nc2ccccc2[nH]1,-4,-1,-2,0,18,.,.
O=C(CCN1CCN(c2ccccc2F)CC1)Nc1cccc(F)c1,-4,-5,-24,81*,80*,?,?
CCC/C(=C1/c2ccccc2C(=O)N1c1ccccc1)c1ccc2c(c1)OCO2,3,-1,-1,-1,-11,-10%,-3%
CCc1nnc(NC(=O)CN2CCN(Cc3ccccc3Cl)CC2)s1,-2,-6,10,1,-10,.,.
CCc1ccc(C(=O)COC(=O)C(Cc2c[nH]c3ccccc23)NC(=O)c2ccc(Br)cc2)cc1 (configuration not stated),.,.,0,-3,.,.,.
Cc1ccc(C)c(N2CCN(c3cc(C)nc4c(-c5ccc(Cl)cc5)c(C)nn34)CC2)c1,.,.,.,-1,.,.,.
CCCc1cc(=O)oc2c3c(cc(OCC(=O)N[C@@H](CSC)C(=O)O)c12)OC(C)(C)CC3,-3,-4,1,0,5,.,.
Cn1ccc(C(=O)Nc2ccc3c(c2)OCCO3)n1,3,4,8,0,22,-5%,-3%
COc1ccccc1-c1c(C)nn2c(N3CCN(c4ccc(F)cc4)CC3)cc(C)nc12,.,.,.,-2,.,.,.
COC(CNC(=O)c1cccc2c1C(=O)N(Cc1cccnc1)C2)OC,-5,-24,0,-2,-4,.,.
CCN1CC2=C(OC(N)=C(C#N)C2c2cccs2)/C(=C\c2cccs2)C1 (configuration not stated),0,-22,-23,41*,27,-11%,-2%
O=C(c1ccco1)N1CCN(c2ccc(F)cc2)CC1,-1,-1,-1,1,-5,.,.
O=C(COC(=O)c1cc[n+]([O-])cc1)Nc1ccc(Br)cc1,2,-2,-2,-1,-24,.,.
COc1cccc(C2CC(=O)Nc3cc4c(cc32)CCC4)c1 (configuration not stated),-7,-4,13,-1,10,23%,10%
CC(NC(=O)CN1CCN(c2ncccn2)CC1)c1ccc(F)cc1 (configuration not stated),8,-32,-16,60*,16,11%,19%
SMILES,D2 ag-1,D2 PAM-1,D2 PAM-2,D2 ag-2,D2 antagonist,D3 arrestin ag,D2 ag-3
O=C(NCCN1CCN(c2cccc(Cl)c2)CC1)C1CCCN(S(=O)(=O)c2cnc[nH]2)C1 (configuration not stated),1,25,-17,81*,81*,?,?
O=C(c1ccco1)N1CCN(Cc2cccc([N+](=O)[O-])c2)CC1,-2,-3,-14,37*,-2,-2%,6%
CCCCn1nnnc1C(c1cccc2ccccc12)N1CCN(C/C=C/c2ccccc2)CC1 (configuration not stated),1,-13,.,.,.,.,.
O=C(Nc1ccc(OC(F)(F)F)cc1)c1cnc2n(c1=O)CCS2,-3,-3,6,0,-4,.,.
CC(=O)SC1CC(=O)N(c2c(C)cccc2C)C1=O (configuration not stated),-7,-9,-20,55*,27,-17%,-12%
CC(=O)c1ccc(NC(=O)c2sc(-n3nc(C)c(CCC(C)C)c3C)nc2C)cc1,.,.,11,.,.,.,.
Cc1nn(Cc2ccccc2)c(C)c1/C=N/NC(=O)CNc1cccc(C(F)(F)F)c1,14,-10,2,2,8,.,.
COc1cc(C(C)=O)ccc1OCC(O)CN1CCN(c2ccccc2)CC1 (configuration not stated),46*,9,-27,85*,85*,?,?
CCOC(=O)c1cccc(NC(=O)c2cnccn2)c1,-4,-6,1,.,.,-12%,-3%
S=C(Nc1ccc(Br)cc1Cl)N1CCN(c2ccccn2)CC1,2,-16,-13,57*,-6,5%,27%
CCC1CCCCN1S(=O)(=O)c1cc2c3c(c1)CC(=O)N3CCC2 (configuration not stated),.,.,6,1,.,.,.
Cc1cccc(OCCNC(=O)CCNS(=O)(=O)c2ccc3ccccc3c2)c1,-4,-20,3,-1,12,.,.
CC1CN(C)C(C)C/C1=N/Oc1ccccc1[N+](=O)[O-] (configuration not stated),7,-11,-19,41*,25,20%,18%
CSc1nc2ccc(NC(=O)c3ccc(=O)n(C)n3)cc2s1,1,-9,-14,17,20,22%,12%
O=C(c1cc2ccccc2oc1=O)N1CCN(Cc2ccc3c(c2)OCO3)CC1,0,-19,-8,0,1,.,.
COC(=O)C1CCN(Cc2ccc(OCCCN3CCN(c4ccc([N+](=O)[O-])cc4)CC3)cc2)CC1,-3,-16,-24,54*,75*,3%,29%
